Here are results for 13 compounds from PubChem BioAssay (NCI).

Among the test systems are NCI-H23 lung; NCI-H226 lung; NCI-H322M lung; HOP-62 NSCLC; NCI-H460 lung; HOP-92 NSCLC; NCI-H522 lung; A549/ATCC NSCLC; 786-0 renal; COLO 205 colon.
Holding throughout (test): NCI-60 one-dose screen, 48 h (100 = growth as untreated, 0 = no growth, -100 = all killed)
Settings in all cases: 10 µM

The panel holds about 83,000 compounds, 20% with a hit somewhere; the sample as a whole holds those more often.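 Each cell line was grown in a 96-well plate and treated with one concentration of compound for 48 hours. Values below 10 were considered active.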 Unmarked numbers belong to inactive results. The source made the active and inactive calls.

Regarding `C=C1CCC2C3(C)COC(c4cccc(F)c4)OC3CCC2(C)C1CC(O)C1=CCOC1=O` (stereo not given), the growth with NCI-H23 lung is 82.9%; with NCI-H226 lung, 73.1%; with NCI-H322M lung, 90.4%; in the assay with HOP-62 NSCLC, 88.7%; with NCI-H460 lung, 82.2%; in the assay with HOP-92 NSCLC, 76.4%. Also, the growth with NCI-H522 lung is 23.9%; in the assay on A549/ATCC NSCLC it was 80.3%; with 786-0 renal it was 41.1%; in the assay with COLO 205 colon, 60.7%.

With `COc1ccccc1[C@H]1C(C(=O)c2ccc(O)cc2)C2(N[C@@H]1c1ccccc1)C(=O)Nc1ccc(Br)cc12` (stereo not given in full), the growth was 33.8% with NCI-H23 lung; 48.1% with NCI-H226 lung; 55.3% with NCI-H322M lung; 51.3% with HOP-62 NSCLC; 20.2% with NCI-H460 lung; 51.8% in the assay on HOP-92 NSCLC. Besides, the growth in the assay on NCI-H522 lung is -7.87% (active); with A549/ATCC NSCLC, 32.6%; in the assay on 786-0 renal, 26.9%; in the assay with COLO 205 colon, -5.4% (active).

As to `O=C1Nc2ccc(Cl)cc2/C1=C/c1ccc(OCc2ccc(Br)cc2F)cc1`, the growth in the assay with NCI-H23 lung is 7.12% (active); in the assay on NCI-H226 lung, 6.85% (active); in the assay on NCI-H322M lung, 48.2%; in the assay on HOP-62 NSCLC, 5.12% (active); in the assay with NCI-H460 lung it was 7.07% (active); in the assay on HOP-92 NSCLC, 10.9%. Further, the growth is 23.3% in the assay on NCI-H522 lung, 34.1% in the assay on A549/ATCC NSCLC, 2.33% (active) in the assay with 786-0 renal and 51.6% in the assay on COLO 205 colon.

As to `OCCCNc1oc(-c2ccccc2)nc1[P+](c1ccccc1)(c1ccccc1)c1ccccc1`, the growth in the assay on NCI-H23 lung was -1.07% (active); in the assay with NCI-H226 lung it was -5.46% (active); in the assay with NCI-H322M lung, 31.9%; in the assay with HOP-62 NSCLC it was 17.9%; in the assay on NCI-H460 lung, 3.97% (active); with HOP-92 NSCLC it was -24.1% (active). In addition, the growth in the assay on NCI-H522 lung was 2.08% (active); in the assay with A549/ATCC NSCLC, 29.6%; in the assay on 786-0 renal, 11.2%; in the assay on COLO 205 colon it was -52.3% (active).

With `COc1cc(/C=C/C(=O)c2cc(OC)c(OC)c(OC)c2)ccc1Oc1nc(Nc2ccc(F)cc2)nc(N(C)C)n1`, the growth was -23.7% (active) with NCI-H23 lung; 17.9% in the assay with NCI-H226 lung; 9.59% (active) in the assay on NCI-H322M lung; -44.5% (active) in the assay on HOP-62 NSCLC; -23% (active) with NCI-H460 lung; -42.3% (active) with HOP-92 NSCLC. Besides, the growth in the assay with NCI-H522 lung was -82.7% (active); in the assay with A549/ATCC NSCLC it was -48.3% (active); in the assay on 786-0 renal, -94.1% (active); in the assay with COLO 205 colon it was 7.64% (active).

As to `Cn1cc(/C=N/Nc2ccnc3cc(Cl)ccc23)c2ccccc21`, the growth in the assay with NCI-H23 lung was -84.1% (active); in the assay on NCI-H226 lung, -67.5% (active); in the assay with NCI-H322M lung, -99.6% (active); in the assay with HOP-62 NSCLC, -63.8% (active); in the assay with NCI-H460 lung it was -67.5% (active); with HOP-92 NSCLC, -68% (active). Moreover, the growth in the assay with NCI-H522 lung is -68.1% (active); with A549/ATCC NSCLC, -39% (active); with 786-0 renal, -65.2% (active); in the assay with COLO 205 colon it was -59% (active).

For the compound `NS(=O)(=O)c1ccc(NC(=O)CSc2ccc(-c3ccccc3)nn2)c(Br)c1`, the growth was 59.1% in the assay on NCI-H23 lung; 20.5% in the assay with NCI-H226 lung; 64.3% in the assay with NCI-H322M lung; 17.4% in the assay on HOP-62 NSCLC; 82.4% in the assay with NCI-H460 lung; -20.3% (active) with HOP-92 NSCLC. Moreover, the growth with NCI-H522 lung was 42.4%; with A549/ATCC NSCLC, 70.4%; in the assay on 786-0 renal, 19.5%; in the assay with COLO 205 colon, 137%.

For `N#Cc1c(NC(=O)c2ccc(C(F)(F)F)c(Cl)c2)sc2c1CCC(=O)C2`, the growth in the assay on NCI-H23 lung was -60.9% (active); with NCI-H226 lung it was -26.4% (active); in the assay on NCI-H322M lung, 39.7%; in the assay on HOP-62 NSCLC it was -56.5% (active); with NCI-H460 lung, -10.1% (active); in the assay on HOP-92 NSCLC it was -55.3% (active). Further, the growth in the assay with NCI-H522 lung is -71.2% (active); in the assay on A549/ATCC NSCLC it was 19.3%; in the assay with 786-0 renal it was -48.2% (active); with COLO 205 colon, -94% (active).

`COc1ccc(-c2nc(S(=O)(=O)c3ccc(C)cc3)c(S(C)(=O)=O)o2)cc1`: the growth in the assay on NCI-H23 lung is -78.1% (active); with NCI-H226 lung, 72.1%; in the assay on NCI-H322M lung, 89.6%; with HOP-62 NSCLC, 84%; in the assay on NCI-H460 lung, 4.05% (active); with HOP-92 NSCLC, -75% (active). Also, the growth is -96.6% (active) with NCI-H522 lung, 81.2% with A549/ATCC NSCLC, -33.4% (active) in the assay on 786-0 renal and -88.7% (active) in the assay with COLO 205 colon.

For the compound `O=C(O)CCCCCCCCCCN1C(=O)/C(=C/c2cnc(-c3ccc(Cl)cc3)s2)SC1=S`, the growth in the assay with NCI-H23 lung was 11.8%; in the assay on NCI-H226 lung, 34.8%; with NCI-H322M lung, 5.41% (active); with HOP-62 NSCLC it was 36.3%; with NCI-H460 lung it was 4.44% (active); in the assay with HOP-92 NSCLC, -40.9% (active). The growth in the assay with NCI-H522 lung was -16% (active); in the assay on A549/ATCC NSCLC it was -19.6% (active); in the assay on 786-0 renal, 28.1%; in the assay with COLO 205 colon it was 139%.

For `COC[C@@H](CC(C)C)N=C1NC(=O)/C(=C/c2ccc3ncoc3c2)N1`, the growth in the assay with NCI-H23 lung is -14.2% (active); with NCI-H226 lung it was 0.124% (active); in the assay with NCI-H322M lung it was 20.4%; in the assay with HOP-62 NSCLC it was 14.4%; with NCI-H460 lung, 6.38% (active); in the assay on HOP-92 NSCLC it was 15.8%. Also, the growth is -16.2% (active) in the assay with NCI-H522 lung, 13.7% in the assay on A549/ATCC NSCLC, 22.2% in the assay with 786-0 renal and -16.1% (active) in the assay on COLO 205 colon.

Turning to `Cc1ccc(/C(N)=N/c2sc(-c3ccccc3)nc2-c2ccccc2)cc1`, the growth with NCI-H23 lung was 83.1%; with NCI-H226 lung it was 94.3%; in the assay on NCI-H322M lung, 90.2%; with HOP-62 NSCLC, 101%; in the assay with NCI-H460 lung, 76.5%; in the assay with HOP-92 NSCLC, 90.2%. Moreover, the growth with NCI-H522 lung is 83%; with A549/ATCC NSCLC it was 80.4%; in the assay on 786-0 renal, 76.7%; in the assay with COLO 205 colon, 91.1%.

`CC(=C(c1ccc(OCCCN(C)C)cc1)c1ccc(OCCCN(C)C)cc1)c1ccccc1`: the growth in the assay with NCI-H23 lung was -97.9% (active); in the assay with NCI-H226 lung it was -81.5% (active); in the assay with NCI-H322M lung, -100% (active); in the assay on HOP-62 NSCLC it was -90.5% (active); with NCI-H460 lung, 3.15% (active); in the assay with HOP-92 NSCLC it was -76.4% (active). Besides, the growth in the assay with NCI-H522 lung was -84.6% (active); in the assay on A549/ATCC NSCLC it was -73.1% (active); in the assay with 786-0 renal, -44% (active); with COLO 205 colon it was -85.9% (active).
